In PubChem BioAssay (NCATS):
Where “and” joins values, the source holds several entries; their conditions need not be identical. Identical values can stand only once. Results filed as inconclusive are left out. Calls of active or inactive are those of the source. Calls come from the whole dose curve; as a rule, active = well fitted activation curve with a large enough effect in the signal ratio; inconclusive = small, poorly fitted or top-dose-only effect, or a change in a side signal; inactive = flat fitted curve, though single readings scatter; the % refers to the signal ratio.

experiment: qHTS assay for small molecule activators of the nuclear factor-kappa B (NF-kB) signaling pathway (AID 651749); settings: NF-kB-bla ME-180 cells, beta-lactamase FRET ratio, 16 h; stronger effect = higher value; note: series mostly up to about 77 µM; % of control where 0% means no effect
Description: National Center for Advancing Translational Sciences [NCATS] NIH Chemical Genomics Center [NCGC] U.S. Environmental Protection Agency [EPA] National Institutes of Environmental Health Sciences [NIEHS] National Toxicology Program [NTP] Assay Overview: Transcription factors and their stimulated target gene expression play pivotal roles across many cellular processes including responses to environmental stimuli. Proper regulation of associated pathways is critical to maintain cell health and function. Constitutive activation of transcription factor pathways has been implicated in tumors as it may block cellular functions such as apoptosis and lead to invasion and metastasis. One important transcription factor that stimulates gene expression in response to cytokines, UV radiation, and other stimuli is nuclear factor-kappa B (NF-kB). To measure activation of the NF-kB pathway, the NF-kB-bla ME-180 cell line stably expressed beta-lactamase reporter gene under the regulation of a NF-kB response element was obtained from Invitrogen. This assay allows measurement of the NF-kB pathway activity induced by compounds in a ME-180 cell line. This system quantitates NF-kB activity using a FRET-based assay system where beta-lactamase expression disrupts FRET, allowing for fluorescent measurement of activity.
Assay Protocol Summary: For toxicology screening, 2,000 cells in 5 uL/well were dispensed into black, clear-bottom 1536-well plates using a Multidrop Combi (Thermo Scientific) dispenser. Following transfer of 23 nL compound or DMSO vehicle by a pin tool, the plates were incubated 16 hr at 37C and 5% CO2.

Compound | activation
CCC(O)OC(O)CC (stereo not given) | 0.14% (inactive) [middle of 4 runs]
CCO | -0.227% (inactive)
C[Si](C)(C)O[Si](C)(C)O[Si](C)(C)C | -3.32% (inactive)
Cc1cccc(O)c1 | -0.103% (inactive) and -1.79% (inactive)
O=NO | -0.475% (inactive) and 1.4% (inactive)
C=C(C)C1CC=C(C)C(O)C1 (stereo not given) | -0.16% (inactive)
CC1=C2[C@H](/C=C(\C)C(=O)O)CC[C@@H](C)[C@H]2CC1 | -1.71% (inactive)
S=C1NC=NC2N=CNC12 (stereo not given) | 1.89% (inactive)
C1OCOCO1 | -1.91% (inactive)
Clc1cc(Cl)c(Cl)cc1Cl | 0.515% (inactive) and -2% (inactive)
C=CCOC(=O)c1ccccc1C(=O)OCC=C | -0.29% (inactive) and -0.27% (inactive)
Nc1ccc(Cl)cc1Cl | 0.288% (inactive) and 1.41% (inactive)
O=C(O)c1ccccc1C(c1ccc(O)cc1)c1ccc(O)cc1 | -1.81% (inactive) and -6.43% (inactive)
Cc1c(N=C=O)cccc1N=C=O | -0.751% (inactive) and -0.0469% (inactive)
CC1(C)CC(N=C=O)CC(C)(CN=C=O)C1 (stereo not given) | -0.293% (inactive) and -0.0815% (inactive)
CN(C)C=O | 0.506% (inactive) and -0.104% (inactive) and -1.7% (inactive)
Nc1ccc(S(=O)(=O)O)cc1 | -0.239% (inactive) and 0.0399% (inactive)
C=CC(C)(CCC=C(C)C)OC(C)=O (stereo not given) | -0.624% (inactive)
C=CCc1ccc(OC)c(OC)c1 | -0.295% (inactive) and 0.286% (inactive)
ClCCCl | -0.0783% (inactive) and -1.06% (inactive) and -1.29% (inactive)

Compound | activation
CC12CCC(CC1=O)C2(C)C (stereo not given) | -0.0521% (inactive) and -0.265% (inactive)
O=S(=O)(O)c1ccccc1 | 0.223% (inactive)
c1ccc2scnc2c1 | -1.1% (inactive)
CCC(C)c1ccccc1O (stereo not given) | 0.327% (inactive) and -0.174% (inactive) and -0.563% (inactive)
Cc1cccc([N+](=O)[O-])c1C | -0.813% (inactive) and -0.315% (inactive)
CCCCOCCO | 0.401% (inactive) and -0.541% (inactive) and 0.482% (inactive)
CC(C)=CCCC(C)CCO (stereo not given) | 0.223% (inactive) and -0.597% (inactive)
C=Cc1ccccc1Cl | -1.19% (inactive)
O=C1c2ccccc2C(=O)C1c1ccc2ccccc2n1 | -1.78% (inactive) and 4.34% (inactive)
c1ccccc1 | -0.601% (inactive) [middle of 4 runs]
CCO[Si](CCCN)(OCC)OCC | -0.737% (inactive) and -1.24% (inactive)
O=C(O)CC(C(=O)O)C(CC(=O)O)C(=O)O (stereo not given) | -0.643% (inactive) and 0.457% (inactive)
COC(=O)c1ccc(C=O)cc1 | -1.54% (inactive)
O=C(O)c1ccc(O)cc1O | 0.834% (inactive) and -0.343% (inactive)
Cc1ccccc1C | -0.0827% (inactive) and -0.301% (inactive)
NC1=NC(S)C2N=CN=C2N1 (stereo not given) | 0.298% (inactive)
CCCCC(CC)CN (stereo not given) | -0.627% (inactive) and -0.116% (inactive)
C=CC(=C)CCC=C(C)C | -0.615% (inactive)
O=C(O)CCCCCCCCC(=O)O | -1.2% (inactive)
COc1ccc(/C=C/c2cc(OC)cc(=O)o2)cc1 | 1.78% (inactive)
